Our source for the cytotoxicity call values is the antibiotic and cytotoxicity screens of Wong et al. (2023).

Out of some 39,000 compounds screened, about 1,500 (3.8%) were called active. What follows is part of a selection rich in actives, with near analogues and random picks from the rest.

The subject of this assay is HSkMC (human skeletal muscle cells). As to the kind of experiment: cytotoxicity call (relative viability < 0.9). The following applies: 10 µM.
As to `O=C(O)CCC(=O)O`, the cytotoxicity call is “inactive”.

`Cc1ccc(S(=O)(=O)Nc2ccc3c(c2)CC(=O)N([C@@H](C)CO)C[C@H](C)[C@@H](CN(C)Cc2ccc(-c4ccccc4)cc2)O3)cc1`: the cytotoxicity call was “active”.

Take `O=C(N[C@@H](c1ccc(-c2ccccc2)cc1)c1cnccn1)C1CCN(CCCOc2ccccc2)CC1`: the cytotoxicity call is “inactive”.

`COc1cccc(S(=O)(=O)N(C)C[C@@H]2OCc3cnnn3CCCC(=O)N([C@H](C)CO)C[C@@H]2C)c1`: the cytotoxicity call is “inactive”.

On to `C[C@H](CO)N1C[C@H](C)[C@@H](CN(C)C(=O)Nc2ccccc2)Oc2ccc(NS(C)(=O)=O)cc2C1=O`, for which the cytotoxicity call was “inactive”.

On to `Cc1c(-c2c(-c3ccc(F)o3)sc3ncnc(O[C@H](Cc4ccccc4OCc4ccnn4CC(F)(F)F)C(=O)O)c23)ccc(OCCN2CCN(C)CC2)c1Cl`, for which the cytotoxicity call was “active”.

As to `O=C(CN1CCOCC1)N[C@H]1CC[C@H](CCNC(=O)Nc2cc(F)ccc2F)O[C@H]1CO`, the cytotoxicity call was “inactive”.

Take `COc1cc2c(=O)c(-c3ccc4c(c3)OCO4)coc2c2c1OC(C)(C)C=C2`: the cytotoxicity call was “inactive”.

Regarding `C[C@@H]1CCCCO[C@@H](CN(C)Cc2ccc(Cl)c(Cl)c2)[C@H](C)CN([C@H](C)CO)C(=O)c2cc(NS(=O)(=O)c3ccccc3)ccc2O1`, the cytotoxicity call is “active”.

Regarding `C[C@@H]1CN([C@H](C)CO)C(=O)Cc2cc(NC(=O)CCCCCC(=O)Nc3ccccc3N)ccc2O[C@@H]1CN(C)Cc1ccc(Cl)c(Cl)c1`, the cytotoxicity call was “inactive”.

With `C[C@H]1CN([C@@H](C)CO)C(=O)Cc2cc(NC(=O)Nc3ccc(C(F)(F)F)cc3)ccc2O[C@@H]1CN(C)Cc1ccc(C(F)(F)F)cc1`, the cytotoxicity call was “active”.

Regarding `COc1ccc(C[C@@H](N)C(=O)N[C@@H]2[C@@H](O)[C@@H](n3cnc4c(N(C)C)ncnc43)O[C@@H]2CO)cc1`, the cytotoxicity call is “active”.

For the molecule `C[C@@H]1CCCCO[C@H](CN(C)C(=O)Nc2ccc(C(F)(F)F)cc2)[C@@H](C)CN([C@H](C)CO)C(=O)c2cc(NS(=O)(=O)c3ccccc3)ccc2O1`, the cytotoxicity call is “inactive”.

As for `C[C@@H]1CCCCO[C@@H](CN(C)C(=O)Nc2ccccc2)[C@@H](C)CN([C@@H](C)CO)C(=O)c2cc(NC(=O)Nc3cccc4ccccc34)ccc2O1`, the cytotoxicity call was “inactive”.

In the case of `COc1cccc2c1C(=O)c1c(O)c3c(c(O)c1C2=O)C[C@](O)(C(=O)CO)C[C@H]3O[C@H]1C[C@@H](N)[C@@H](O)[C@@H](C)O1`, the cytotoxicity call was “active”.

With `C[C@@H]1CN([C@@H](C)CO)S(=O)(=O)c2ccc(C#Cc3ccccc3F)cc2O[C@@H]1CN(C)C(=O)Cc1cccnc1`, the cytotoxicity call was “inactive”.

In the case of `C[C@H](CO)N1C[C@H](C)[C@H](CN(C)S(=O)(=O)c2ccc(Cl)cc2)Oc2ccc(NC(=O)Nc3ccc(C(F)(F)F)cc3)cc2C1=O`, the cytotoxicity call is “active”.

Take `NCc1ccc(-n2cccn2)cc1`: the cytotoxicity call was “inactive”.

With `Cc1noc(C)c1NC(=O)N(C)C[C@@H]1Oc2ccc(NS(C)(=O)=O)cc2CC(=O)N([C@H](C)CO)C[C@H]1C`, the cytotoxicity call was “inactive”.

Regarding `C[C@H](CO)N1C[C@H](C)[C@H](CN(C)S(=O)(=O)c2ccc(F)cc2)Oc2ncc(C#CCN(C)C)cc2C1=O`, the cytotoxicity call is “inactive”.

Take `C[C@H]1CN([C@@H](C)CO)C(=O)Cc2cc(NC(=O)Cc3cn(C)c4ccccc34)ccc2O[C@@H]1CN(C)Cc1ccc(Cl)c(Cl)c1`: the cytotoxicity call is “active”.

Take `O=C(O)CCNC(=O)c1ccccc1` [listing 1 of 2 here]: the cytotoxicity call is “inactive”.

As to `COc1ccc(OC)c(CCNC(=O)CN)c1`, the cytotoxicity call is “inactive”.

Regarding `C[C@@H]1CN([C@@H](C)CO)S(=O)(=O)c2ccc(C#CCC3CCCC3)cc2O[C@@H]1CN(C)C(=O)CN(C)C`, the cytotoxicity call was “inactive”.

With `O=C(C[C@H]1CC[C@@H]2[C@H](COC[C@@H](O)CN2C(=O)c2cccnc2)O1)NCC1CC1`, the cytotoxicity call was “inactive”.

Take `C[C@H](CO)N1C[C@H](C)[C@H](CN(C)Cc2ccc(-c3ccccc3)cc2)Oc2ccc(NC(=O)Nc3ccccc3)cc2C1=O`: the cytotoxicity call was “inactive”.

`COc1ccccc1C(=O)Nc1ccc2c(c1)C(=O)N(C)[C@@H]1CC[C@@H](CC(=O)NCc3ccc(Cl)c(Cl)c3)O[C@H]1CO2`: the cytotoxicity call is “active”.

Take `C[C@@H]1CN([C@H](C)CO)C(=O)Cc2cc(NC(=O)Nc3ccc(C(F)(F)F)cc3)ccc2O[C@@H]1CN(C)Cc1ccc(C(F)(F)F)cc1`: the cytotoxicity call is “active”.

On to `C[C@H]1CN([C@@H](C)CO)C(=O)c2cccc(NC(=O)CCCCCC(=O)Nc3ccccc3N)c2O[C@H]1CN(C)Cc1ccc(-c2ccccc2)cc1`, for which the cytotoxicity call is “inactive”.

As to `COc1ccc(NC(=O)Nc2ccc3c(c2)C(=O)N([C@@H](C)CO)C[C@H](C)[C@H](CN(C)Cc2ccc(C(=O)O)cc2)OCCCC[C@@H](C)O3)cc1`, the cytotoxicity call is “inactive”.

Consider `COc1ccc(S(=O)(=O)Nc2ccc3c(c2)C(=O)N([C@H](C)CO)C[C@H](C)[C@H](CN(C)Cc2ccc(Cl)c(Cl)c2)OCCCC[C@@H](C)O3)cc1`, for which the cytotoxicity call is “inactive”.

Regarding `C[C@@H]1CN([C@@H](C)CO)C(=O)c2cc(NS(=O)(=O)c3ccc(F)cc3)ccc2O[C@@H](C)CCCCO[C@@H]1CN(C)C(=O)Nc1cccc2ccccc12`, the cytotoxicity call was “inactive”.

With `C[C@H](CO)N1C[C@H](C)[C@@H](CN(C)Cc2cccc(C(=O)Nc3ccccc3N)c2)OCc2ccccc2-c2c(n(C)c3ccccc23)C1=O`, the cytotoxicity call is “inactive”.

Regarding `CC1(C)C=Cc2c(nc3ccccc3c2NCc2ccccc2)C1`, the cytotoxicity call is “inactive”.

Take `CC(C)NC(=O)Nc1cccc2c1O[C@H](CN(C)S(=O)(=O)c1ccccc1)[C@H](C)CN([C@H](C)CO)C2=O`: the cytotoxicity call is “inactive”.

`C[C@@H]1CN([C@H](C)CO)C(=O)c2cc(NC(=O)Nc3ccc(F)cc3)ccc2O[C@H]1CN(C)Cc1ccc(C(F)(F)F)cc1`: the cytotoxicity call was “active”.

As to `COc1cccc(NC(=O)N(C)C[C@H]2Oc3cc(C#Cc4ccncc4)ccc3S(=O)(=O)N([C@@H](C)CO)C[C@H]2C)c1`, the cytotoxicity call is “inactive”.

`O=C(O)CCNC(=O)c1ccccc1` [listing 2 of 2 here]: the cytotoxicity call is “inactive”.

Turning to `C[C@H]1CN([C@@H](C)CO)S(=O)(=O)c2ccc(C#Cc3ccc(F)cc3)cc2O[C@H]1CN(C)CC1CC1`, the cytotoxicity call was “inactive”.

As for `C[C@@H]1CN([C@@H](C)CO)C(=O)Cc2cc(NC(=O)CCCCCC(=O)Nc3ccccc3N)ccc2O[C@@H]1CN(C)Cc1ccc(C(F)(F)F)cc1`, the cytotoxicity call is “active”.

Regarding `Cc1ccc(S(=O)(=O)Nc2ccc3c(c2)CC(=O)N([C@H](C)CO)C[C@H](C)[C@@H](CN(C)Cc2ccc(Oc4ccccc4)cc2)O3)cc1`, the cytotoxicity call is “inactive”.

For `CCCCc1oc2ccccc2c1C(=O)c1cc(I)c(OCCN(CC)CC)c(I)c1`, the cytotoxicity call is “active”.

For `CNC(=O)CN1CCN2CCN(CC(=O)NC)CC(=O)[O][Gd]([O]C(=O)C2)[O]C(=O)C1`, the cytotoxicity call was “inactive”.

On to `COc1ccc(NC(=O)N(C)C[C@H]2OCCCC[C@@H](C)Oc3ccc(NS(=O)(=O)c4ccc(F)cc4)cc3C(=O)N([C@@H](C)CO)C[C@H]2C)cc1`, for which the cytotoxicity call is “inactive”.

As to `C[C@H](CO)N1C[C@H](C)[C@@H](CN(C)Cc2ccc(C(F)(F)F)cc2)OCCCC[C@H](C)Oc2ccc(NS(=O)(=O)c3ccc(Cl)cc3)cc2C1=O`, the cytotoxicity call was “active”.

Take `C[C@@H]1CN([C@H](C)CO)C(=O)Cc2cc(NC(=O)Cn3cnnn3)ccc2O[C@@H]1CN(C)C(=O)Nc1ccc(C(F)(F)F)cc1`: the cytotoxicity call was “inactive”.

Consider `Cc1onc(NS(=O)(=O)c2ccccc2-c2ccc(-c3ncco3)cc2CN(C)C(=O)CC(C)(C)C)c1C`, for which the cytotoxicity call is “inactive”.

Regarding `C[C@@H]1CCCCO[C@@H](CN(C)C(=O)Cc2ccccc2)[C@@H](C)CN([C@H](C)CO)C(=O)c2cc(NC(=O)Nc3ccc(C(F)(F)F)cc3)ccc2O1`, the cytotoxicity call was “inactive”.

For the molecule `C[C@@H]1CN([C@H](C)CO)C(=O)c2cc(NC(=O)CCN3CCOCC3)ccc2O[C@H]1CN(C)Cc1ccncc1`, the cytotoxicity call was “inactive”.

`C[C@H]1CN([C@@H](C)CO)C(=O)Cc2cc(NC(=O)Nc3cccc4ccccc34)ccc2O[C@@H]1CN(C)Cc1ccc(-c2ccccc2)cc1`: the cytotoxicity call is “active”.

Take `C[C@H]1CN([C@@H](C)CO)C(=O)Cc2cc(NC(=O)Nc3ccc(F)cc3)ccc2O[C@H]1CN(C)Cc1ccc(Cl)c(Cl)c1`: the cytotoxicity call is “active”.

With `COc1ccc(NC(=O)N(C)C[C@@H]2Oc3ccc(NC(=O)CCCN(C)C)cc3CC(=O)N([C@H](C)CO)C[C@H]2C)cc1`, the cytotoxicity call was “inactive”.

`CC(C)NC(=O)N(C)C[C@@H]1Oc2ccc(NS(=O)(=O)c3ccccc3)cc2C(=O)N([C@@H](C)CO)C[C@@H]1C`: the cytotoxicity call is “inactive”.

In the case of `C=CC[C@H](CC(=O)N(CCO)Cc1ccccc1)C(=O)NC[C@H](OC(=O)[C@@H](CC=C)Cc1ccc(F)cc1)c1ccccc1`, the cytotoxicity call was “active”.

For the molecule `O=C(O)c1ccc(O)c(O)c1O`, the cytotoxicity call is “inactive”.

On to `COc1ccc(NC(=O)Nc2ccc3c(c2)C(=O)N([C@@H](C)CO)C[C@@H](C)[C@H](CN(C)Cc2ccc(C(F)(F)F)cc2)OCCCC[C@H](C)O3)cc1`, for which the cytotoxicity call was “inactive”.

For `COc1ccc(NC(=O)N(C)C[C@H]2Oc3ccc(NS(=O)(=O)c4c(C)noc4C)cc3CC(=O)N([C@H](C)CO)C[C@H]2C)cc1`, the cytotoxicity call was “inactive”.

On to `CCOC(=O)c1c(CN2CCN(c3ccccc3)CC2)n(-c2ccccc2)c2cc(Br)c(OC)cc12`, for which the cytotoxicity call was “inactive”.

For `C[C@@H]1CN([C@H](C)CO)C(=O)c2cc(NC(=O)CCC(F)(F)F)ccc2O[C@@H]1CN(C)C(=O)Nc1cccc2ccccc12`, the cytotoxicity call is “inactive”.

Consider `COc1ccccc1[C@@H](NC(=O)C1CCN(CCOc2ccc(Cl)cc2Cl)CC1)c1ccccn1`, for which the cytotoxicity call is “inactive”.

For the molecule `C[C@@H]1CN([C@@H](C)CO)C(=O)Cc2cc(NS(=O)(=O)c3ccc(Cl)cc3)ccc2O[C@@H]1CN(C)Cc1ccc(-c2ccccc2)cc1`, the cytotoxicity call is “inactive”.

Take `C[C@@H]1CN([C@@H](C)CO)C(=O)Cc2cc(NC(=O)Nc3ccc(C(F)(F)F)cc3)ccc2O[C@@H]1CN(C)C(=O)NC1CCCCC1`: the cytotoxicity call is “active”.

Consider `O=C(c1ccc(S(=O)(=O)N2CCCCCC2)cc1)N(Cc1cccnc1)c1nc2c(F)cc(F)cc2s1`, for which the cytotoxicity call was “inactive”.

As for `C[C@@H]1CN([C@@H](C)CO)C(=O)c2cc(NC(=O)CCCN(C)C)ccc2O[C@H]1CN(C)Cc1ccc2c(c1)OCO2`, the cytotoxicity call is “inactive”.

In the case of `CC/1=C(CCC(=O)O)/C/2=C/c3[nH]c(c(c3CCC(=O)O)C)/C=C/3\N=C(/C=C/4\N=C(\C=C1/N2)C(=C4C)C=C)C(=C3C)C=C`, the cytotoxicity call is “inactive”.

Consider `Cc1noc(C)c1NC(=O)N(C)C[C@@H]1OCCCC[C@H](C)Oc2ccc(NS(=O)(=O)c3ccc(Cl)cc3)cc2C(=O)N([C@H](C)CO)C[C@@H]1C`, for which the cytotoxicity call is “inactive”.

In the case of `C[C@H](CO)N1C[C@H](C)[C@@H](CN(C)Cc2ccncc2)Oc2c(NS(=O)(=O)c3ccccc3)cccc2C1=O`, the cytotoxicity call was “inactive”.

Regarding `C[C@@H]1CN([C@H](C)CO)C(=O)c2cccc(NC(=O)Nc3ccc4c(c3)OCO4)c2O[C@H]1CN(C)Cc1ccc(Oc2ccccc2)cc1`, the cytotoxicity call is “active”.

Regarding `C[C@@H]1CN([C@@H](C)CO)C(=O)Cc2cc(NC(=O)Cc3cn(C)c4ccccc34)ccc2O[C@H]1CN(C)C(=O)Nc1cccc2ccccc12`, the cytotoxicity call is “inactive”.
